# Data from PubChem BioAssay (NCATS).
# Several values for one entry are separate records, joined by “and”; a condition that tells them apart may be missing. Equal values may be shown once. Records with an inconclusive call do not appear. A call without a number means that no potency is given here. Some compounds were tested as several samples or in several runs, with calls that do not always agree. Activity calls are given as the source filed them. The call rests on the fitted dose curve; in most records, active means well fitted inhibition curve with a large enough effect; inconclusive means small, poorly fitted or top-dose-only effect; inactive means flat fitted curve, though single readings scatter.
# Experiments:
# [1] = test system: HEK293; test: Cytotoxic Profiling of Annotated Libraries Using Quantitative High-Throughput Screening (AID 1296008); details: Five cell lines viability, CellTiter-Glo ATP luminescence, 48-72 h; max response: stronger effect = lower value
# Summary of the method: (§1)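 Cells exposed to compounds for 48 or 72 hr at 37 degrees Celsius. Viability read as ATP-coupled luminescence with CellTiter-Glo after 10 min at room temperature.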
# [2] = test system: HaCat; test: as above; details: Five cell lines viability, CellTiter-Glo ATP luminescence, 48-72 h; max response: stronger effect = lower value
# Summary of the method: as §1
# [3] = test system: NIH3T3; test: as above; details: Five cell lines viability, CellTiter-Glo ATP luminescence, 48-72 h; max response: stronger effect = lower value
# Summary of the method: as §1
# [4] = test system: HACAT; test: qHTS assay to identify novel small-molecules to repurpose for Merkel cell carcinoma treatment (AID 1296009); details: MCC and control cell lines, CellTiter-Glo viability, 72 h; series mostly up to 44.8 µM
# Summary of the method: (§2)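 Cells were incubated with compound for 72 hr at 37 degree celsius before CellTiter-Glo addition. Luminescence was normalized with no-cell wells as full cytotoxicity and DMSO as baseline.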
# [5] = test system: MCC-13; test: as above; details: MCC and control cell lines, CellTiter-Glo viability, 72 h; series mostly up to 46 µM
# Summary of the method: as §2
# [6] = test system: MCC-26; test: as above; details: MCC and control cell lines, CellTiter-Glo viability, 72 h; series mostly up to 46 µM
# Summary of the method: as §2
# [7] = test system: MKL-2; test: as above; details: MCC and control cell lines, CellTiter-Glo viability, 72 h; series mostly up to 46 µM
# Summary of the method: as §2
# [8] = test system: HEK293T; test: as above; details: MCC and control cell lines, CellTiter-Glo viability, 72 h; at 44.8 µM (top of the series) unless noted
# Summary of the method: as §2
# [9] = test system: MKL-1; test: as above; details: MCC and control cell lines, CellTiter-Glo viability, 72 h; series mostly up to 46 µM
# Summary of the method: as §2
# [10] = test system: KB-3-1; test: Cytotoxic Profiling of Annotated Libraries Using Quantitative High-Throughput Screening (AID 1296008); details: Five cell lines viability, CellTiter-Glo ATP luminescence, 48-72 h; max response: stronger effect = lower value
# Summary of the method: as §1
# Further: nearly all actives have a fitted effect of over 60% in size.
# Potency means the concentration at half of the fitted maximal effect.
structure (smiles),measurement,setting,value
O=C1Cc2cc(CCN3CCN(c4nsc5ccccc45)CC3)c(Cl)cc2N1,Potency,[1],16.8 µM (active)
same,max response,[2],-2.23% (inactive) and 4.15% (inactive)
same,outcome,[2],inactive
same,max response,[3],-14.8% (inactive) and 4.36% (inactive)
same,outcome,[3],inactive
same,outcome,[4],inactive
same,Potency,[5],inactive
same,Potency,[6],inactive
same,Potency,[7],11.9 µM (active) and 14.8 µM (active)
CCC1(C)CC(=O)NC1=O (stereo not drawn),outcome,[1],inactive
same,max response,[2],-13.5% (inactive)
same,outcome,[2],inactive
same,outcome,[3],inactive
same,outcome,[4],inactive
same,outcome,[8],inactive
same,Potency,[5],inactive
same,Potency,[6],inactive
same,Potency,[9],inactive
same,Potency,[7],inactive
COc1ccccc1N1CCN(CC(O)COc2cccc3ccccc23)CC1 (stereo not drawn),max response,[2],3.01% (inactive)
same,max response,[10],9.55% (inactive)
same,max response,[3],0.0963% (inactive)
same,Potency,[5],inactive
same,Potency,[6],inactive
same,Potency,[9],inactive
same,Potency,[7],inactive
CN(C)C(=O)C(CCN1CCC(O)(c2ccc(Cl)cc2)CC1)(c1ccccc1)c1ccccc1,Potency,[1],13.2 µM (active) and 10.6 µM (active)
same,Potency,[10],20.9 µM (active)
same,Potency,[5],inactive
same,Potency,[6],inactive
same,Potency,[9],inactive
same,Potency,[7],18.7 µM (active)
CC1(CN2CCC(n3c(=O)[nH]c4ccccc43)CC2)OCc2ccccc2-n2cccc21 (stereo not drawn),max response,[2],-8% (inactive)
same,outcome,[2],inactive
same,max response,[3],-0.569% (inactive) and -13.1% (inactive)
same,outcome,[4],inactive
same,Potency,[5],inactive
same,Potency,[9],inactive
same,Potency,[7],inactive
COc1cc2nc(N3CCN(C(=O)c4ccco4)CC3)nc(N)c2cc1OC,max response,[2],-3.1% (inactive)
same,max response,[3],-23.2% (inactive)
same,Potency,[5],inactive
same,Potency,[9],29.6 µM (active)
same,Potency,[7],16.6 µM (active)
CC(C)C(=O)Nc1ccc([N+](=O)[O-])c(C(F)(F)F)c1,outcome,[2],inactive
same,max response,[3],-15.1% (inactive)
same,outcome,[3],inactive
same,outcome,[4],inactive
same,Potency,[5],inactive
same,Potency,[6],inactive
same,Potency,[9],inactive
same,Potency,[7],inactive
CN1C2CCC1CC(OC(=O)C(CO)c1ccccc1)C2 (stereo not drawn),max response,[1],0.412% (inactive)
same,outcome,[2],inactive
same,max response,[3],-0.822% (inactive)
same,outcome,[4],inactive
same,Potency,[5],inactive
same,Potency,[9],inactive
same,Potency,[7],inactive
O=C(c1ccc(F)cc1)C1CCN(CCn2c(=O)[nH]c3ccccc3c2=O)CC1,max response,[1],-0.877% (inactive) and -3.18% (inactive)
same,max response,[2],-0.754% (inactive) and -2.78% (inactive) and -3.98% (inactive)
same,max response,[10],-2.16% (inactive) and 6.29% (inactive)
same,outcome,[3],inactive
same,Potency,[5],inactive
same,Potency,[9],inactive
same,Potency,[7],inactive
O=C(c1ccc(OCCN2CCCCC2)cc1)c1c(-c2ccc(O)cc2)sc2cc(O)ccc12,Potency,[2],16.8 µM (active)
same,outcome,[2],inactive
same,max response,[10],-14.1% (inactive) and -7.5% (inactive)
same,Potency,[3],18.8 µM (active)
same,max response,[3],-12.5% (inactive)
same,outcome,[4],inactive
same,Potency,[5],inactive
same,Potency,[6],inactive
same,Potency,[9],inactive
same,Potency,[7],15 µM (active)
CC(C)NCC(O)c1ccc(O)c(O)c1 (stereo not drawn),max response,[2],3.14% (inactive) and -18% (inactive)
same,max response,[3],-0.342% (inactive) and -6.04% (inactive)
same,Potency,[5],inactive
same,Potency,[6],inactive
same,Potency,[9],8.41 µM (active)
same,Potency,[7],7.43 µM (active) and 18.8 µM (active)
CN(Cc1cnc2nc(N)nc(N)c2n1)c1ccc(C(=O)N[C@@H](CCC(=O)O)C(=O)O)cc1,Potency,[1],29.9 nM (active) and 33.2 nM (active)
same,Potency,[2],0.418 µM (active)
same,Potency,[3],266 nM (active) and 332 nM (active)
same,Potency,[6],inactive
same,Potency,[9],10.5 µM (active)
same,Potency,[7],inactive
O=c1[nH]cc(F)c(=O)[nH]1,Potency,[1],11.8 µM (active)
same,Potency,[3],3.76 µM (active) and 2.96 µM (active)
same,Potency,[5],inactive
same,Potency,[6],inactive
same,Potency,[9],inactive
same,Potency,[7],inactive
CC12CC3CC(C)(C1)CC(N)(C3)C2,max response,[1],-1.65% (inactive) and -16.7% (inactive)
same,max response,[2],0.352% (inactive) and -2.07% (inactive)
same,max response,[3],1.33% (inactive) and -0.312% (inactive)
same,Potency,[5],inactive
same,Potency,[6],inactive
same,Potency,[9],inactive
same,Potency,[7],inactive
C[C@@H]1CC(=O)NN=C1c1ccc(NN=C(C#N)C#N)cc1,Potency,[2],18.7 µM (active)
same,max response,[2],-5.36% (inactive) and -8.18% (inactive)
same,Potency,[5],inactive
same,Potency,[6],inactive
same,Potency,[9],inactive
same,Potency,[7],8.41 µM (active) and 7.5 µM (active)
CC(C(=O)O)c1cccc(C(=O)c2ccccc2)c1 (stereo not drawn),outcome,[4],inactive
same,Potency,[5],inactive
same,Potency,[6],inactive
same,Potency,[9],inactive
same,Potency,[7],inactive
COc1cc2nc(N3CCN(C(=O)C4COc5ccccc5O4)CC3)nc(N)c2cc1OC (stereo not drawn),max response,[2],-6.13% (inactive)
same,outcome,[2],inactive
same,max response,[10],19.6% (inactive) and -6.62% (inactive)
same,max response,[3],-16.5% (inactive)
same,outcome,[3],inactive
same,outcome,[4],inactive
same,Potency,[5],inactive
same,Potency,[9],inactive
same,Potency,[7],inactive
OCCN(CCO)c1nc(N2CCCCC2)c2nc(N(CCO)CCO)nc(N3CCCCC3)c2n1,outcome,[4],inactive
same,Potency,[5],inactive
same,Potency,[6],inactive
same,Potency,[9],inactive
Nc1nnc(-c2cccc(Cl)c2Cl)c(N)n1,max response,[1],-5.08% (inactive) and 0.349% (inactive)
same,outcome,[2],inactive
same,outcome,[3],inactive
same,outcome,[4],inactive
same,Potency,[5],inactive
same,Potency,[6],inactive
same,Potency,[9],inactive
same,Potency,[7],inactive
CNCCCC12CCC(c3ccccc31)c1ccccc12,Potency,[1],11.9 µM (active) and 16.6 µM (active)
same,max response,[2],-20.8% (inactive) and 4.86% (inactive)
same,max response,[10],3.46% (inactive)
same,Potency,[5],inactive
same,Potency,[7],23.5 µM (active)
COc1ccccc1OCCNCC(O)COc1cccc2[nH]c3ccccc3c12 (stereo not drawn),max response,[2],-11.1% (inactive)
same,outcome,[2],inactive
same,max response,[10],1.19% (inactive) and -0.545% (inactive)
same,max response,[3],-1.47% (inactive) and -25.5% (inactive)
same,outcome,[4],inactive
same,Potency,[5],inactive
same,Potency,[9],inactive
same,Potency,[7],16.8 µM (active)
CC#C[C@]1(O)CC[C@H]2[C@@H]3CCC4=CC(=O)CCC4=C3[C@@H](c3ccc(N(C)C)cc3)C[C@@]21C,Potency,[1],9.35 µM (active)
same,max response,[2],-29.4% (inactive) and -8.42% (inactive)
same,max response,[3],-20.2% (inactive) and -3.41% (inactive)
same,Potency,[5],inactive
same,Potency,[9],inactive and 105 nM (active)
same,Potency,[7],21.1 µM (active) and 93.5 nM (active)
COc1cc2nc(N(C)CCCNC(=O)C3CCCO3)nc(N)c2cc1OC (stereo not drawn),max response,[1],0.95% (inactive)
same,max response,[2],-0.905% (inactive) and -4.65% (inactive)
same,outcome,[3],inactive
same,Potency,[5],inactive
same,Potency,[6],inactive
same,Potency,[9],inactive
same,Potency,[7],inactive
NCCCCCC(=O)O,max response,[1],-1.96% (inactive) and 0.967% (inactive)
same,outcome,[2],inactive
same,max response,[3],-2.83% (inactive) and -5.79% (inactive)
same,outcome,[4],inactive
same,Potency,[5],inactive
same,Potency,[9],inactive
same,Potency,[7],inactive
OCCN1CCN(CCCN2c3ccccc3Sc3ccc(C(F)(F)F)cc32)CC1,max response,[2],-28.3% (inactive) and -6.1% (inactive)
same,Potency,[3],13.2 µM (active)
same,Potency,[5],inactive
same,Potency,[6],inactive
same,Potency,[9],21.1 µM (active)
same,Potency,[7],20.9 µM (active) and 21.1 µM (active)
CN1C(C(=O)Nc2ccccn2)=C(O)c2ccccc2S1(=O)=O,max response,[1],3.98% (inactive)
same,max response,[2],0.638% (inactive) and -49.2% (inactive)
same,max response,[3],1.34% (inactive)
same,Potency,[5],inactive
same,Potency,[9],inactive and 10.5 µM (active)
same,Potency,[7],inactive
CN(C)CCCN1c2ccccc2CCc2ccc(Cl)cc21,Potency,[1],13.2 µM (active) and 8.41 µM (active)
same,outcome,[2],inactive
same,max response,[3],-22.1% (inactive)
same,outcome,[4],inactive
same,Potency,[5],inactive
same,Potency,[9],inactive
same,Potency,[7],18.7 µM (active)
Nc1c2c(nc3ccccc13)CCCC2,Potency,[2],26.4 µM (active)
same,outcome,[2],inactive
same,outcome,[10],inactive
same,outcome,[3],inactive
same,outcome,[4],inactive
same,Potency,[5],inactive
same,Potency,[6],inactive
same,Potency,[9],inactive
same,Potency,[7],inactive
Clc1ccccc1C(c1ccccc1)(c1ccccc1)n1ccnc1,Potency,[1],20.9 µM (active)
same,max response,[2],-12.4% (inactive) and -20.3% (inactive)
same,Potency,[5],inactive
same,Potency,[6],inactive
same,Potency,[9],inactive
same,Potency,[7],inactive
Clc1ccc2c(c1)C(N1CCNCC1)=Nc1ccccc1O2,Potency,[1],20.6 µM (active)
same,outcome,[2],inactive
same,max response,[3],4.64% (inactive) and 1.82% (inactive) and -2.71% (inactive)
same,outcome,[4],inactive
same,Potency,[5],inactive
same,Potency,[9],inactive
same,Potency,[7],inactive
Fc1ccc([C@@H]2CCNC[C@H]2COc2ccc3c(c2)OCO3)cc1,max response,[1],-24.9% (inactive)
same,outcome,[2],inactive
same,max response,[3],-13.3% (inactive)
same,outcome,[4],inactive
same,Potency,[5],inactive
same,Potency,[9],inactive
same,Potency,[7],inactive
CN1CCC(=C2c3ccccc3CC(=O)c3sccc32)CC1,max response,[2],0.22% (inactive)
same,outcome,[2],inactive
same,max response,[10],-4.06% (inactive)
same,max response,[3],-5.39% (inactive)
same,outcome,[3],inactive
same,outcome,[4],inactive
same,Potency,[5],inactive
same,Potency,[9],inactive
same,Potency,[7],9.44 µM (active)
Cc1cn([C@H]2C=C[C@@H](CO)O2)c(=O)[nH]c1=O,max response,[1],-0.556% (inactive) and 1.63% (inactive)
same,max response,[2],4.4% (inactive) and -10.3% (inactive)
same,max response,[3],1.04% (inactive) and -9.57% (inactive)
same,Potency,[5],inactive
same,Potency,[6],inactive
same,Potency,[9],inactive
same,Potency,[7],inactive
CN(C)CCOC(c1ccccc1)c1ccccc1,outcome,[1],inactive
same,outcome,[2],inactive
same,outcome,[3],inactive
same,outcome,[4],inactive
same,outcome,[8],inactive
same,Potency,[5],inactive
same,Potency,[9],inactive
same,Potency,[7],inactive
